A selection: hits, their analogues and other compounds. The true share with any hit is near 3.1%.
p53null 39C tox = p53 null cell cytotoxicity, nonpermissive temperature. H1299 p53-null (neo) cells, 39C, ATPlite viability, 24 h. Potency, µM (highest dose often 46.1 µM), inactives show at the top dose activity, negative = cell killing, usual class: cytotoxic. 55,000 compounds, 0.97% hits. AID 904;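 note: potency is the fitted concentration of half-maximal effect; 0% = DMSO only and -100% = full killing by 100 µM tamoxifen; nearly all actives have a fitted effect of over 50% in size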
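Luminescent ATP signal reported cell survival after H1299 lines (neo, p53 null; or p53 A138V) received up to 46 uM compound and 24 hr incubation at 39C.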
PMP22 txn prim = modulates PMP22 transcription in S16 Schwann cells; S16 Pmp22-F2sN Schwann cells, FLuc/NLuc coincidence luminescence, 24 h; Potency, µM (titrated, usually from 57.5 µM), without a hit: top-dose activity change, negative = inhibition, hits mostly inhibitors; 43,000 compounds, 2% hits; active = clear falling dose curves in both reporters; inconclusive = both reporters move, but less clearly or upward; inactive = either reporter flat; the % is the NLuc reporter signal; note: potency is the fitted concentration of half-maximal effect; % is set by controls: 0 for no effect and ±100 for the full control effect
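S16 Schwann cells carrying FLuc/NLuc coincidence reporter in the Pmp22 3' UTR treated with compound 24 h at 37C; FLuc then NLuc luminescence read sequentially by dual-luciferase reagents.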
OvCa metastasis = inhibitors of ovarian cancer cell adhesion and invasion in omental model | SKOV3ip1-GFP adhesion/invasion on 3D omental model, fluorescence | Potency, µM (series often up to 45.8 µM), inactives show at the top dose activity change, negative = inhibition, most hits filed as inhibitors | 46,000 compounds, 0.1% hits;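 note: potency is the fitted concentration of half-maximal effect; plate controls were DMSO wells for no effect and tomatine positive control wells for full effect; nearly all actives have a fitted effect of over 65% in size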
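A 3D layer of primary human omental fibroblasts, mesothelial cells, fibronectin and collagen I, grown 48 hr, received SKOV3ip1-GFP cells in serum-free medium plus compounds at 0.36-46 umol/L. After 2 hr RT and 16 hr 37 C, fixed adherent GFP cells were counted; normalized to DMSO and tomatine.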
pS6 MEF inh = reduces mTORC1 signaling in Tsc2 and p53 null MEF cells; Tsc2-/- p53-/- MEF, phospho-rpS6 immunofluorescence/PI, 24 h; Potency, µM (titrated, usually from 38.3 µM), inactives show top-dose activity change, negative = inhibition, actives largely listed as inhibitors; 44,000 compounds, 0.78% hits; AID 493208;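 note: potency is the fitted concentration of half-maximal effect; plate controls were DMSO for no effect and rapamycin for full effect; nearly all actives have a fitted effect of over 50% in size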
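Tsc2-/-, p53-/- MEFs (empty-vector stable line) in DMEM + 10% FBS were treated with compounds 24 h at 37 degree Celsius, fixed, and immunostained for phospho-rpS6 (Alexa-488) with propidium iodide counterstain. Laser-scanning cytometry gave % positive cells, normalized against 7.5 nM rapamycin and DMSO.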
p53null 32C tox = selectivity test: cytotoxicity in p53 null cells, permissive temperature | H1299-neo p53 null cells, ATP luminescence, 24 h, 32C | Potency, µM (highest dose often 46.1 µM), for inactives: at the top dose activity change, negative = cytotoxicity, most hits filed as cytotoxic | 55,000 compounds, 0.62% hits | AID 903;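 note: potency is the fitted concentration of half-maximal effect; 0% = DMSO only and -100% = full killing by 100 µM tamoxifen; nearly all actives have a fitted effect of over 55% in size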
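ATP-content luminescence in p53-null H1299-neo cells after 24 h compound exposure (up to 46 uM) at 32C permissive temperature; 0% and 100% killing set by DMSO and 100 uM tamoxifen; Hill-equation AC50.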
S16 viability = toxic to S16 Pmp22-F2sN Schwann cells; Potency, µM (doses to about 57.5 µM), without a hit: at the highest dose activity change, negative = cytotoxicity, hits mostly cytotoxic; S16 Pmp22-F2sN Schwann cells viability, CellTiter-Glo, 24 h; AID 1508642; 43,000 compounds, 0.48% hits; note: potency is the fitted concentration of half-maximal effect; % is set by controls: 0 for no effect and ±100 for the full control effect; nearly all actives have a fitted effect of over 65% in size
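CellTiter-Glo counter-screen, qHTS, 1536-well. Cells: S16(c9) Pmp22-F2sN, 500-1,000/well in DMEM + 10% FBS. Cpd 23 nL pin transfer, 24 h, 37C/5% CO2. Read: luminescence, CCD imager.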
NLuc sat counter = counter-screen for PMP22 expression modulators: NanoLuc inhibition, saturating substrate | Secreted NLuc enzyme (filtered S16 cell medium), Nano-Glo luminescence | AID 1508638 | 690 compounds, 4% hits | shares compounds with PMP22 txn prim | Potency, µM (series often up to 57.5 µM), without a hit: top-dose activity change, negative = inhibition, usual class: inhibitors; note: potency is the fitted concentration of half-maximal effect; % is set by controls: 0 for no effect and ±100 for the full control effect
NLuc Km ctr = NanoLuc inhibition at Km substrate, PMP22 artifact check. shares compounds with PMP22 txn prim. 690 compounds, 5% hits. AID 1508639. Potency, µM (titrated, usually from 57.5 µM), without a hit: top-dose activity change, negative = inhibition, actives largely listed as inhibitors. secreted NLuc enzyme, coelenterazine luminescence, Km conditions; note: potency is the fitted concentration of half-maximal effect; % is set by controls: 0 for no effect and ±100 for the full control effect
FLuc ctr PMP22 = firefly luciferase enzyme inhibition artifact for PMP22 screen; shares compounds with PMP22 txn prim; purified P. pyralis FLuc, luminescence, 10 min; Potency, µM (series often up to 57.5 µM), for the others: at the highest dose activity, negative = inhibition, actives largely listed as inhibitors; 690 tested, under 10 active; AID 1508640; note: % of control where 0% means no effect
Target sequence (P08659 whole entry, looked up): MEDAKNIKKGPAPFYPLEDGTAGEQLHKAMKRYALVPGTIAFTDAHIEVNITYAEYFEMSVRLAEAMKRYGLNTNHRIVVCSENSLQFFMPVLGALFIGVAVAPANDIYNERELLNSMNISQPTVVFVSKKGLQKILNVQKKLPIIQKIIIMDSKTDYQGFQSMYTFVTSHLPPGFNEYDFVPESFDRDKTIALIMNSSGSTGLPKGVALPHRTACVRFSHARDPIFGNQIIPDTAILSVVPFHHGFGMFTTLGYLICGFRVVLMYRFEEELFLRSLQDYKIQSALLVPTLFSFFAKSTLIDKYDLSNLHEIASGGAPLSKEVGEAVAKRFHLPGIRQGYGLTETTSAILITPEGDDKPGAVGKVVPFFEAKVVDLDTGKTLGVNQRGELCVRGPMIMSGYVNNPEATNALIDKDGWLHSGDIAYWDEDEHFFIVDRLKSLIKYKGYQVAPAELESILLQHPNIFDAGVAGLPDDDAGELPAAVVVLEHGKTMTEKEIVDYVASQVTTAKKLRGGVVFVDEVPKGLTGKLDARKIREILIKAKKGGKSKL
S16 viab conf = confirmation of cytotoxicity in S16 Pmp22-F2sN Schwann cells (luciferase reporters placed in the Pmp22 gene). S16 Schwann cells viability, CellTiter-Glo ATP luminescence, 24 h. Potency, µM (titrated, usually from 57.5 µM), for inactives: top-dose activity change, negative = viability loss, actives largely listed as cytotoxic. shares compounds with PMP22 txn prim. 690 compounds, 7% hits. AID 1508641; note: potency is the fitted concentration of half-maximal effect; % is set by controls: 0 for no effect and ±100 for the full control effect
PMP22 txn conf = PMP22 transcription modulation, confirmatory; shares compounds with PMP22 txn prim; S16 Schwann cells Pmp22-F2sN, dual luciferase, 24 h; Potency, µM (series often up to 57.5 µM), for the others: at the top dose activity change, negative = inhibition, hits mostly inhibitors; 690 compounds, 22% hits; AID 1508646; active = clear falling dose curves in both reporters; inconclusive = both reporters move, but less clearly or upward; inactive = either reporter flat; the % is the FLuc reporter signal; note: potency is the fitted concentration of half-maximal effect
PMP22 HiBiT cnf = rat PMP22 protein level modulation, confirmatory | shares compounds with PMP22 txn prim | 95 tested, under 10 active | Potency, µM (series often up to 27.9 µM), inactives show at the top dose activity change, negative = inhibition, hits mostly inhibitors | AID 1508647 | S16 Schwann cells Pmp22-HiBiT, luminescence, 48 h
Target sequence (P25094 whole entry, looked up): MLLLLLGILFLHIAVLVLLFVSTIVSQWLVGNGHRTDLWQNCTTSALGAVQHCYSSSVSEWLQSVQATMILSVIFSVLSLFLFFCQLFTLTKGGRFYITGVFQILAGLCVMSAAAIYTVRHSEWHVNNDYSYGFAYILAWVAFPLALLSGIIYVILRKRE
Numbers without * were called inactive; i = inactive; ? = inconclusive; . = no result shown; [ ] = dose if it differs, or a comment. Unless noted, calls come from the whole dose curve; as a rule, active = well fitted curve in the direction sought with a large enough effect; inconclusive = small, poorly fitted or top-dose-only effect, or another doubt; inactive = no such curve, though single readings can be large; an effect the other way counts as inactive or inconclusive.

SMILES	p53null 39C tox	PMP22 txn prim	OvCa metastasis	pS6 MEF inh	p53null 32C tox	S16 viability	NLuc sat counter	NLuc Km ctr	FLuc ctr PMP22	S16 viab conf	PMP22 txn conf	others
C[C@@H](N)c1ccc(C(=O)Nc2ccnc3[nH]ccc23)cc1	.	.	-11%	.	.	.	.	.	.	.	.
COc1ccccc1CNC(=O)Cn1c(=O)oc2cc(S(=O)(=O)N3CCC(C)CC3)ccc21	-6%	13µM*	-9%	-5%	?	?	-12%	-1%	1%	-18%	-26%
C=CC(=O)Nc1cc2c(Nc3ccc(F)c(Cl)c3)ncnc2cc1OCCCN1CCOCC1	.	.	-6%	.	.	.	.	.	.	.	.
CN[C@H]1[C@@H](O)[C@@H]2O[C@@H]3O[C@H](C)CC(=O)[C@]3(O)O[C@@H]2[C@@H](NC)[C@H]1O	.	.	-26%	.	.	.	.	.	.	.	.
CCCc1oc2ccc(NS(=O)(=O)c3ccc(OC)cc3)cc2c1C(=O)OCC	?	13µM*	-27%	4.1µM*	5%	8%	-14%	?	-1%	4%	-52%
COc1cc(NC(=O)c2cc(-c3ccccc3O)no2)cc(OC)c1OC	?	?	-37%	9%	-7%	?	.	.	.	.	.
COCCCNC(=O)c1ccc(Cn2c(=O)c3ccccc3n(CC(=O)Nc3ccc(C)cc3C)c2=O)cc1	6%	?	i	4%	-2%	3%	.	.	.	.	.
Cc1c[nH]c(C=C2C(=O)Nc3ccccc32)c1CCC(=O)O	.	.	-1%	.	.	.	.	.	.	.	.
Cc1cc(NC(=O)C2CCCN(S(=O)(=O)c3cccc4nonc34)C2)ccc1Br (configuration not stated)	-21%	18µM*	i	4%	5%	?	-1%	3%	3%	-12%	17µM*	PMP22 HiBiT cnf=30%
Cc1ccc(/C=C/c2onc(C)c2S(=O)(=O)N2CCC(C(=O)Nc3cccc(C#N)c3)CC2)cc1	-4%	12µM*	i	-16%	12%	18%	-2%	7%	7%	14%	-16%
CC1CCN(C(=O)CSc2nnc(NC(=O)Nc3ccccc3)s2)CC1	17%	19µM*	i	3%	0%	-24%	?	?	?	?	1%
CCN1CCC(N(Cc2ccc(F)cc2)C(=O)Nc2cccc(C(F)(F)F)c2)CC1	-21%	?	?	?	-17%	?	.	.	.	.	.
Oc1ccc(NCc2ccccc2OCc2ccccc2F)cc1	-26%	20µM*	?	-26%	-2%	28µM*	?	?	?	-7%	-7%
COc1ccc(C(=O)Nc2cc3cc(Cl)ccc3oc2=O)cc1OC	-10%	-18%	-16%	0%	18%	1%	.	.	.	.	.
CC(C)(O)c1cc2nc(-c3cnc(N)nc3)nc(N3CCOCC3)c2s1	.	.	1%	.	.	.	.	.	.	.	.
Fc1ccc(C(c2ccc(F)cc2)N2CCN(CC=Cc3ccccc3)CC2)cc1	.	.	-7%	.	.	.	.	.	.	.	.
N#Cc1c(NC(=O)c2cccc3ccccc23)sc2c1CCCC2	.	.	59%	.	.	.	.	.	.	.	.
COC(=O)c1ccc(NC(=O)CN2CCN(c3ccc(Cl)cc3)CC2)cc1	-8%	9%	3%	0%	-3%	3%	.	.	.	.	.
COC(=O)c1c(-c2ccc(Cl)cc2)noc1N1CCN(c2cccc(OC)c2)CC1	11%	7µM*	-23%	4%	-6%	?	?	-5%	4%	5%	12µM*
Cc1ccccc1NC(=O)CSc1ncc2c(n1)-c1ccccc1N(C)S2(=O)=O	3%	11%	-9%	-3%	-7%	0%	.	.	.	.	.
CCCN1CCN(CCCNC(=O)Cn2c(-c3cccs3)cc3ccccc32)CC1	3%	?	5%	1%	-6%	6%	.	.	.	.	.	PMP22 HiBiT cnf=?
Cc1ccc(C)c(CSc2ccc3nnc(CCNS(=O)(=O)c4ccccc4)n3n2)c1	-1%	-6%	37%	0%	-5%	0%	.	.	.	.	.
COc1cc(Cl)c(NS(=O)(=O)c2ccc(-c3coc(C)n3)cc2)c(OC)c1	21%	13µM*	i	?	9%	-16%	?	?	0%	?	-13%
Cc1cc(F)ccc1NC(=O)C1CCCN(c2nnc(-n3c(C)ccc3C)s2)C1 (configuration not stated)	-21%	?	2%	-7%	-5%	1%	.	.	.	.	.
Cc1ccc(-c2csc(-c3cc4c([nH]c3=O)CC(c3ccccc3)CC4=O)n2)cc1 (configuration not stated)	-4%	6.3µM*	7%	?	30%	-18%	-16%	-5%	8%	?	-32%

Screening results: PubChem BioAssay, National Center for Advancing Translational Sciences (NCATS)
